HepG2 tox: kills HepG2 cells in TGF-b inhibitor counter-screen; AID 588856; Potency, µM (top dose mostly 46.1 µM), hits mostly cytotoxic; HepG2 CAGA-GFP viability, ATP luminescence, 18 h; 410,000 compounds, 0.76% hits
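CellTiter-Glo luminescence gave cytotoxicity after 18 hours at 37 degrees C. The cells were HepG2 CAGA-GFP in 1% FBS DMEM, stimulated with 500 pg/mL TGF-beta after compound addition. %Activity was normalised to no-cell wells (complete cell-killing) and DMSO (no toxicity), and curves were fitted and classified.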
DT40 TDP1 no CPT: qHTS for Inhibitors of human tyrosyl-DNA phosphodiesterase 1 (TDP1): qHTS in cells in absence of CPT; DT40 Tdp1-/- hTDP1 cells, no CPT, ATP luminescence, 48 h; Potency, µM (series often up to 46.2 µM), actives largely listed as inhibitors; 420,000 compounds, 15% hits; further: nearly all actives have a fitted effect of over 55% in size
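Readout: luminescence from CellTiter-Glo after 30 min in the dark at RT. Cells: DT40 Tdp1-/- with stable hTDP1, 400/well. Exposure: compounds alone, ≥48 hr, 37 °C.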
ATXN2 expr inh: reduces ATXN2 reporter expression in HEK-293 cells. HEK-293 ATXN2-luciferase reporter, luminescence, 24 h. Potency, µM (top dose mostly 57 µM), actives largely listed as inhibitors. 360,000 compounds, 0.72% hits; further: nearly all actives have a fitted effect of over 55% in size
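ATXN2-luciferase reporter cells (luciferase flanked by upstream and downstream ATXN2 gene portions) were treated 24 h at 37 °C with compounds at up to 57 uM. SteadyGlo luminescence gave expression; GF-AFC fluorescence gave viability.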
TGFb SMAD3 inh: blocks TGF-b signaling | HepG2 CAGA-GFP TGF-b/SMAD3 reporter, GFP fluorescence, 18 h; TGF-beta stimulated, 500 pg/mL final | Potency, µM (series often up to 46.1 µM), usual class: inhibitors | 410,000 compounds, 1.2% hits | AID 588855; further: nearly all actives have a fitted effect of over 65% in size
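HEPG2 CAGA-GFP cells (1000/well, DMEM with 1% FBS) were pre-incubated 2 h at 37 degrees C, given compound by pin tool, then stimulated with TGF-beta at 500 pg/mL final for 18 h before per-cell GFP fluorescence imaging.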
DT40 TDP1 CPT: DT40-hTDP1 cell growth loss with CPT | Potency, µM (titrated, usually from 46.2 µM), actives largely listed as inhibitors | chicken DT40 Tdp1-/-;hTDP1 cells + 20 nM CPT, ATP luminescence, 48 h | 420,000 compounds, 12% hits; further: nearly all actives have a fitted effect of over 55% in size
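Chicken DT40 Tdp1-/- cells complemented with human TDP1, 400 cells/well, exposed to compounds plus 20 nM camptothecin for at least 48 h at 37 C; viability read as ATP content by CellTiter-Glo luminescence.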
ATXN viability: viability counter-screen for ATXN expression inhibitors; S2 cells (HEK-293 line with an ATXN2-luciferase reporter) viability, CellTiter-Fluor protease fluorescence, 24 h; Potency, µM (series often up to 56.7 µM), usual class: cytotoxic; 400,000 compounds, 0.49% hits; AID 651635; further: nearly all actives have a fitted effect of over 40% in size
A number is an active result; 0 = inactive; ? = inconclusive; - = no result shown; [ ] = another dose, or the depositor's remark. Sampled rows, rich in hits. Any-hit rate of the full collection: about 17%. The call rests on the fitted dose curve; in most records, active means well fitted curve in the direction sought with a large enough effect; inconclusive means small, poorly fitted or top-dose-only effect, or another doubt; inactive means no such curve, though single readings can be large; an effect the other way counts as inactive or inconclusive.

SMILES | HepG2 tox | DT40 TDP1 no CPT | ATXN2 expr inh | TGFb SMAD3 inh | DT40 TDP1 CPT | ATXN viability
Nc1ccc2cc3[nH]c4cc(N)ccc4c3nc2c1 | 0 | 2.31µM | ? | ? | 2.91µM | -
CCC1CCc2sc(C(=O)NCC(c3ccc(OC)cc3)N3CCCC3)cc2C1 (centres undefined) | 0 | 23.1µM | 0 | ? | ? | 0
CC(=O)N1c2ccc(S(=O)(=O)NCCC(=O)NCc3ccc(Cl)cc3)cc2CC1C (centres undefined) | 0 | 15µM | 0 | 0 | ? | 0
NC(=O)NC(CC(=O)OCC(=O)Nc1nnc(-c2ccccc2)o1)c1ccc(Cl)cc1 (centres undefined) | 0 | 0 | - | 0 | 0 | 0
COc1ccc(S(=O)(=O)c2cn(C)c3ccc(C)cc3c2=O)cc1 | 0 | 0 | 0 | 0 | 0 | 0
Cc1cnc(C(=O)N2CCCC(N3CCN(c4ccccc4C)CC3)C2)cn1 (centres undefined) | 0 | ? | 0 | 0 | 18µM | ?
COc1ccc(CCNC(=O)c2cc(=O)c3cc(C)ccc3o2)cc1 | 0 | 13µM | 0 | 0 | 23.1µM | 0
COc1ccc(C(=O)NCC2Cc3cc(C)cc(-c4cc(C(C)=O)ccc4F)c3O2)c(OC)c1OC (centres undefined) | - | ? | - | - | ? | 0
CCc1ccc2[nH]c(=O)c(CN(CCCN3CCOCC3)C(=O)Nc3ccccc3)cc2c1 | 0 | 21µM | 0 | 0 | 23µM | 0
Cc1ccc(C)c(NC(=O)COC(=O)CCC(=O)c2cccs2)c1 | 0 | 0 | 0 | 0 | 0 | 0
O=C(Nc1ccc2c(c1)N(C1CCCC1)C(=O)c1ccccc1S2)c1ccccc1 | 0 | 11.6µM | 0 | 0 | ? | ?
CCCOc1ccc(/C=N/n2nnnc2N)cc1OC | 0 | 0 | 0 | 0 | 0 | 0
COc1ccc(-n2cc(CN3CCCC3)c(-c3cccc(F)c3)n2)cc1 | 0 | 20.6µM | 0 | 0 | ? | 0
CCc1nc(C(N)=O)c2[nH]c(=O)n(-c3ccc(OC)cc3OC)c2n1 | 0 | 0 | - | 0 | 0 | 0
COc1cccc(N2CCN(C(=O)Cn3nc(C)n4c(cc5c(OC)cccc54)c3=O)CC2)c1 | 0 | 0 | - | 0 | 0 | -
O=c1[nH]nc(Sc2ccccc2)c(=S)[nH]1 | 0 | 0 | - | 0 | 0 | 0
CCN(CC)c1ccc(/C=C2\C=Cc3ccccc32)cc1 | 0 | 17.8µM | - | 0 | ? | -
COc1ccc(-c2noc(CSc3nnc(C)n3-c3cccc(C)c3)n2)cc1 | 0 | ? | 0 | 0 | ? | 0
COc1cc(/C=N/NC(=S)NCc2ccccc2)ccc1OCC#N | 0 | 23µM | 0 | 0 | 21µM | 0
COc1cccc(-c2csc(N3CCN(CC(=O)NNC(=O)c4ccc(Br)cc4)CC3)n2)c1 | 0 | 16µM | 0 | 0 | ? | 0
O=C(CCCCCn1c(=S)[nH]c2ccc(N3CCOCC3)cc2c1=O)NC1CCN(Cc2ccccc2)CC1 | 0 | 23.1µM | 0 | 0 | 16.4µM | -
N#C/C(=C\c1ccc([N+](=O)[O-])o1)C(=O)Nc1ccc(F)cc1 | 0 | 2.3µM | ? | 0 | 1.3µM | 0
CCOC(=O)c1c2c3c(c(Cl)ccc3[nH]c1=O)C(=O)c1ccccc1-2 | 0 | ? | 0 | 0 | 0 | ?
O=C(CN1C(=O)NC2(CCCC2)C1=O)N1CCN(S(=O)(=O)c2cc(Cl)ccc2Cl)CC1 | 0 | ? | 0 | 0 | 0 | 0
CC(C)CCC(C)NC(=O)C1CCN(S(=O)(=O)/C=C/c2ccccc2)CC1 (centres undefined) | 0 | 0 | 0 | 0 | 0 | 0
SMILES | HepG2 tox | DT40 TDP1 no CPT | ATXN2 expr inh | TGFb SMAD3 inh | DT40 TDP1 CPT | ATXN viability
Cc1ccc(CN2CCOc3ccc(CN4CCC(Oc5cccnc5)CC4)cc3C2)o1 | - | ? | - | - | 0[9.04 µM] | 0
O=C(CCc1nc2ccccc2c(=O)[nH]1)Nc1nc(-c2cccs2)cs1 | 0 | ? | 0 | 0 | ? | 0
CCCCN(CCCC)CC(O)c1cc(Cl)cc2c1-c1ccc(Cl)cc1/C2=C/c1ccc(Cl)cc1 (centres undefined) | - | 0 | 25.1µM | - | 0 | ?
COC(=O)C1=C[C@@H](C(=O)OC)C2C3=C(C(=O)[C@]2(C)NC(=O)c2ccccc2)[C@H](C)n2c(=O)n(C)c(=O)n2[C@@H]3C1 (some centres undefined) | 0 | - | - | 0 | - | -
Fc1ccc(NC(=S)N2CCCN(c3ccc(C(F)(F)F)cn3)CC2)c(F)c1 | 0 | 18µM | - | ? | 16µM | 0
CCOC(=O)c1c(NC(=O)c2nc(SC(C)C)ncc2Cl)sc2c1CCCC2 | 0 | 0 | 0 | 0 | 0 | 0
O=C(C(=O)N(C1CCCCC1)C1CCCCC1)c1ccccc1 | - | 7.31µM | - | - | 10.3µM | -
CCOc1ccc(NC(=O)c2ccc(F)cc2F)cc1 | 0 | 0 | 0 | 0 | 0 | 0
Cc1ccc(C(=O)NC(=S)N2CCN(C)CC2)cc1 | 10µM | 0 | 0 | 0 | 0 | 0
Cc1ccccc1CN1CCN(S(C)(=O)=O)CC1 | 0 | 0 | 0 | 0 | 0 | 0
COc1ccc(-c2cc3nc(C)c(CCC(=O)NCc4ccccc4Cl)c(C)n3n2)c(OC)c1 | 0 | 13µM | 0 | 0 | 18µM | 0
COc1cccc(CNC(=O)CSc2ncc(S(=O)(=O)c3ccc(Br)cc3)c(=O)[nH]2)c1 | 0 | 0 | 0 | 0 | 0 | 0
Cc1ccc(/C=N/c2sc3c(c2C#N)CCCCC3)o1 | 0 | 0 | 0 | 0 | 0 | 0
COc1ccc(NC(=O)c2ccco2)cc1NC(=O)c1cccc(OC(C)C)c1 | 0 | 12µM | 0 | 0 | ? | ?
CN1CCN(c2ncc3nc(-c4cc(F)cc(F)c4)c(=O)n(C4CC4)c3n2)CC1 | - | 0 | - | - | ? | -
Cc1cc(OCC(=O)Nc2ccncc2)ccc1Cl | 0 | ? | 0 | 0 | ? | 0
COc1ccc(NC2=CC(=O)CC(c3ccc(C)cc3)C2)c(OC)c1 (centres undefined) | 0 | ? | 0 | 0 | ? | ?
CN(C)c1ccc(CCc2ccnc3ccccc23)cc1 | 0 | 14µM | - | 0 | 13µM | -
Cc1ccc2c(c1)N(C(=O)N1CCC(C(=O)NCc3ccccc3F)CC1)CC(C)O2 (centres undefined) | 0 | 18µM | - | 13µM | ? | -
Cc1ccc(NC(=S)NNC(=S)Nc2cccc(C(F)(F)F)c2)cc1 | 0 | 29µM | 0 | 0 | ? | 0
COc1ccc(CCNC(=O)CCN2C(=O)C3CC=CCC3C2=O)cc1OC (centres undefined) | 0 | 23µM | 0 | 0 | ? | 0
COc1ccc2nc(C3CCCCC3)nc(C3CCCCC3)c2c1 | 0 | ? | 0 | ? | ? | 0
COc1ccc(-n2c(=O)c(C)nc3cnc(N4CCNCC4)nc32)cc1 | - | 0 | - | - | 0 | -
COc1ccccc1CNC(=O)COC(=O)c1cccc(-n2cnnn2)c1 | 0 | 0 | 0 | 0 | 0 | 0
Nc1nc2ccccc2n1/N=C/c1ccc(-c2ccccc2)o1 | 0 | 16µM | 0 | ? | ? | 0
CSCC[C@@H](CO)NC(=O)[C@H]1O[C@@H](n2ccc(N)nc2=O)[C@H](O)[C@@H]1O | 0 | 0 | 0 | 0 | 0 | 0
Cn1c(NCCc2ccncc2)nc2cc(-c3ccsc3)sc2c1=O | 0 | 13µM | ? | ? | 21µM | 0

Source: PubChem BioAssay (National Center for Advancing Translational Sciences (NCATS))
